PubChem BioAssay (Tox21)
“And” between values parts separate entries of the source, which are not always exact repeats. Equal values may be shown once. Records with an inconclusive call do not appear. Entries that show only a call come without a potency. A structure can be active in one record and inactive in another. The source made the active and inactive calls. Unless noted, calls come from the whole dose curve; as a rule, active = well fitted curve in the direction sought with a large enough effect in the repeat runs; inconclusive = weak or mixed curves; inactive = no such curve, though single readings can be large; an effect the other way counts as inactive or inconclusive.

How the values were obtained:
[1] = qHTS assay to identify small molecule antagonists of the estrogen related receptor (ERR) signaling pathway from Tox21 library - cell viability counter screen (AID 1224834); note: nearly all actives have a fitted effect of over 30% in size; note: potency is the fitted concentration of half-maximal effect
Method in brief: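 After 17.5 h of compound exposure at 37 C, ERR cells are incubated with CellTiter-Fluor for 30 min and fluorescence intensity serves as the viability measure.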

[2] = qHTS assay to identify small molecule agonists of the constitutive androstane receptor (CAR) signaling pathway - cell viability counter screen (AID 1224836); note: nearly all actives have a fitted effect of over 45% in size
Method in brief: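 Fluorescence from CellTiter-Fluor indicates live cells after 23 h exposure. The human hepatoma line expresses hCAR and a CYP2B6-2.2kb reporter. Incubation medium contains 0.75 uM PK11195 (final).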

[3] = qHTS assay to identify small molecule antagonists of the constitutive androstane receptor (CAR) signaling pathway - cell viability counter screen (AID 1224837); note: nearly all actives have a fitted effect of over 45% in size
Method in brief: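 Counter screen run in HepG2-CYP2B6-hCAR cells: 4 hr settle, compound titration (15 concentrations) with 50 nM CITCO, 23 hr at 37 C/5% CO2, CellTiter-Fluor fluorescence.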

[4] = target: Nuclear receptor subfamily 1 group I member 3 (Homo sapiens) (UniProt Q14994); experiment: qHTS assay to identify small molecule antagonists of the constitutive androstane receptor (CAR) signaling pathway (AID 1224838);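 note: HepG2 cells stably expressing hCAR with CYP2B6 luciferase reporter stimulated by CITCO; nearly all actives have a fitted effect of over 40% in size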
Sequence of Nuclear receptor subfamily 1 group I member 3 (Homo sapiens) (Q14994 whole entry, looked up): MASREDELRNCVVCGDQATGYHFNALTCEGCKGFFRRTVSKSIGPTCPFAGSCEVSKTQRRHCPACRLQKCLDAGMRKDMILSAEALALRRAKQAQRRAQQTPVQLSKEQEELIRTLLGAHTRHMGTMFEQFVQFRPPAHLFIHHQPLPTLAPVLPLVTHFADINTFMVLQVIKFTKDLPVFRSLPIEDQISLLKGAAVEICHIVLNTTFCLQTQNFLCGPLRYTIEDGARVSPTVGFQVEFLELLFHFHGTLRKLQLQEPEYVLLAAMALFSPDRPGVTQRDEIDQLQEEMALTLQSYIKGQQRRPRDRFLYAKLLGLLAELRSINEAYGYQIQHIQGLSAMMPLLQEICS
Method in brief: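 Cell line: HepG2 double-stable for hCAR and CYP2B6-2.2kb reporter. Agonist: CITCO, 50 nM final. Compounds: 15 concentrations, 24 h, 37 C. Detection: ONE-Glo luminescence.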

[5] = target: Nuclear receptor subfamily 1 group I member 3 (Homo sapiens) (UniProt Q14994); experiment: qHTS assay to identify small molecule agonists of the constitutive androstane receptor (CAR) signaling pathway (AID 1224839); note: nearly all actives have a fitted effect of over 15% in size; note: potency is the fitted concentration of half-maximal effect;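 for activation: HepG2 cells stably carrying human CAR and a CYP2B6 luciferase reporter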
Method in brief: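 Stable hCAR/CYP2B6-2.2kb HepG2 line in DMEM with 10% FBS; compounds (15 concentrations) and 0.75 uM PK11195 final, 24 h at 37 C/5% CO2, then ONE-Glo luminescence after 30 min.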

[6] = qHTS assay to identify small molecule antagonists of the estrogen related receptor signaling pathway with the pleiotropic PPARgamma coactivator (PGC) from Tox21 10K library - cell viability counter screen (AID 1224840; active = well fitted cell-killing curve with a large enough effect in the repeat runs, not every such curve was filed as active; note: nearly all actives have a fitted effect of over 40% in size; note: potency is the fitted concentration of half-maximal effect)
Method in brief: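 Following seeding of 2,000 PGC/ERR cells/well and 6 hours' incubation, test compounds were delivered in DMSO. The plates then sat 17.5 hours at 37 C before a fluorogenic live-cell protease reagent (CellTiter-Fluor) was read after 30 min.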

[7] = target: Thyrotropin receptor (Homo sapiens) (UniProt P16473); experiment: qHTS assay to identify small molecule agonists of the thyroid stimulating hormone receptor (TSHR) signaling pathway (AID 1224843; calls by dose curve; note: nearly all actives have a fitted effect of over 45% in size; note: potency is the fitted concentration of half-maximal effect)
Sequence of Thyrotropin receptor (Homo sapiens) (P16473 whole entry, looked up): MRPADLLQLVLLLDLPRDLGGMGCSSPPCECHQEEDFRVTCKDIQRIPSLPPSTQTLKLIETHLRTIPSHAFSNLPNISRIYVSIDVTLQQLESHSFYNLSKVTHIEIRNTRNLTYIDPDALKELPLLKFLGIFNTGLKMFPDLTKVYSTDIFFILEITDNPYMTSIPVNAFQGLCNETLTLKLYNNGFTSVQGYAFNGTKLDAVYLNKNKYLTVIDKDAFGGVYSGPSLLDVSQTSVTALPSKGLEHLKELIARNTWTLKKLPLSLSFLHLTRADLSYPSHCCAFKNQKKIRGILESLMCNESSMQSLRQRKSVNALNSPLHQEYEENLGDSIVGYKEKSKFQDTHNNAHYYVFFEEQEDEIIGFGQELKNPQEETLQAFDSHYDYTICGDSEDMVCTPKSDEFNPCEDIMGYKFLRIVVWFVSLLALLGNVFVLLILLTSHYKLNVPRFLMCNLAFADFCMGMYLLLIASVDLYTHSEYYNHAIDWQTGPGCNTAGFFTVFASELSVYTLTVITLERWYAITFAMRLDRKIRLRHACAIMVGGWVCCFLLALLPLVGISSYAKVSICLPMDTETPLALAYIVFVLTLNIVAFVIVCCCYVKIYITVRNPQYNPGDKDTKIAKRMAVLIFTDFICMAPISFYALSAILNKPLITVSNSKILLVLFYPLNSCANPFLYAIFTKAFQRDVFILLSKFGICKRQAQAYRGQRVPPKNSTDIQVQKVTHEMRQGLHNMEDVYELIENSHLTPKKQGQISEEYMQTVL
Method in brief: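 HEK293 cells stably bearing the thyrotropin receptor were plated at 800 cells/well and challenged with compound (30 min, RT). Accumulated cAMP was quantified via cAMP-d2 competing for cryptate-tagged antibody.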

[8] = qHTS assay to identify small molecule agonists of the hypoxia (HIF-1) signaling pathway - cell viability counter screen (AID 1224844; calls by dose curve; note: nearly all actives have a fitted effect of over 50% in size; note: potency is the fitted concentration of half-maximal effect)
Method in brief: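 Cells (HRE-bla ME-180, 2,000 per well) sat 5 hrs at 37C, got compound for 17 hrs, were read for CCF4-AM FRET, and were finally lysed with CellTiter-Glo for a 30 min room-temperature luminescence read.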

[9] = qHTS assay to identify small molecule agonists of H2AX (AID 1224845; active = well fitted activation curve with a large enough effect in the signal ratio in the repeat runs, not every such curve was filed as active; the % refers to the signal ratio)
Method in brief: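 Phospho-H2AX Ser139 measured by HTRF (ex 320 nm; em 665 and 620 nm) after 24 hr antibody incubation. Compounds, 15 concentrations, 0.76% DMSO, were applied to CHO-K1 cells for 3hr at 37C before lysis.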

[10] = qHTS assay to identify small molecule agonists of the hypoxia (HIF-1) signaling pathway (AID 1224846; active = well fitted activation curve with a large enough effect in the signal ratio in the repeat runs, not every such curve was filed as active; the % refers to the signal ratio)
Method in brief: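 A low-serum medium (0.5% dialyzed FBS) holding 2,000 HRE-bla ME-180 cells per well is preincubated for 5 hrs, dosed with compounds by pintool, and kept a further 17 hrs at 37C, 5% CO2 before CCF4-AM FRET detection of beta-lactamase.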

[11] = qHTS assay to identify small molecule agonists of H2AX - cell viability counter screen (AID 1224847; calls by dose curve; note: nearly all actives have a fitted effect of over 30% in size; note: potency is the fitted concentration of half-maximal effect)
Method in brief: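 Viability of CHO-K1 (wild type) cells after 3 hr compound exposure was measured by CellTiter-Glo luminescence.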

[12] = qHTS RealTime-Glo MT Cell Viability Assay in HepG2 cells - 24 hour (AID 1224867); note: nearly all actives have a fitted effect of over 50% in size
Method in brief: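 HepG2 cells (600/well) were dispensed with RealTime-Glo reagents, incubated 5 h at 37 °C, then treated with compounds in DMSO for up to 40 h. Nonlytic NanoLuc luminescence reflecting viable cells was read at each stated time point.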

[13] = A CellTox Green Cytotoxicity Assay to monitor cytotoxicity in HEK293 cells - 0 hour (AID 1224869); note: nearly all actives have a fitted effect of over 50% in size
Method in brief: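 Fluorescence intensity, read at 0, 8, 16, 24, 32 and 40 h of compound treatment, reflected dye binding to DNA of dead HEK293 cells; compounds (23 nL, DMSO) were added 5 h after plating cells with reagent.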

[14] = qHTS RealTime-Glo MT Cell Viability Assay in HEK293 cells - 32 hour (AID 1224868); note: nearly all actives have a fitted effect of over 50% in size; note: potency is the fitted concentration of half-maximal effect
Method in brief: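 HEK293 cells seeded with NanoLuc/prosubstrate reagent, rested 5 h at 37 C, then dosed and kept at 37 C up to 40 h. Nonlytic real-time luminescence from viable cells read at 0, 8, 16, 24, 32 and 40 h.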

[15] = target: Luciferin 4-monooxygenase (Photinus pyralis) (UniProt P08659); experiment: qHTS assay to identify small molecule inhibitors of firefly luciferase (AID 1224835); note: nearly all actives have a fitted effect of over 25% in size
Sequence of Luciferin 4-monooxygenase (Photinus pyralis) (P08659 whole entry, looked up): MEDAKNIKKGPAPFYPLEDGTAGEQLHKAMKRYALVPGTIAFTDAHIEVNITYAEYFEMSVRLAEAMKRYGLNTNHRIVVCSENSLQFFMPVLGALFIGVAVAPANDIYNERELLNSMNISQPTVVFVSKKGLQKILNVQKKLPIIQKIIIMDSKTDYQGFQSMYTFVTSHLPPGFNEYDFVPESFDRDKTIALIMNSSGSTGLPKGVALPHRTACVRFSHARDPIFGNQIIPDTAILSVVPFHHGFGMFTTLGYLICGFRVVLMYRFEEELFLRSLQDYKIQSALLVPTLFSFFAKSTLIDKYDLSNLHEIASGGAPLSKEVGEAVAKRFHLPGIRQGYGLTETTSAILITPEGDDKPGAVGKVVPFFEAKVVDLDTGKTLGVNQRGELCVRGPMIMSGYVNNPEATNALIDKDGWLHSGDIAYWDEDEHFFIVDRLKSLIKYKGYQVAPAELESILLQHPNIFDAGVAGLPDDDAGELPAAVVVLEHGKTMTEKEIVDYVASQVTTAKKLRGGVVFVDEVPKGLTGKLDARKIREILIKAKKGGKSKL
Method in brief: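 Inhibition of purified Photinus luciferase is measured by luminescence. Substrate levels (D-luciferin, ATP) sit at their KM values. Each compound is tested in a concentration series.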

[16] = qHTS assay to identify small molecule antagonists of the estrogen related receptor signaling pathway with the pleiotropic PPARgamma coactivator (PGC) from Tox21 10K library (AID 1224841; call rule not given here)
Method in brief: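 qHTS antagonist format: PGC/ERR cells, 2k/well, compound in DMSO by pin transfer after 6 h attachment, 18 h treatment at 37 C, One-Glo luminescence read at 30 min.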

[17] = qHTS assay to identify small molecule agonists of the estrogen related receptor signaling pathway with the pleiotropic PPARgamma coactivator (PGC) from Tox21 10K library (AID 1224842); note: nearly all actives have a fitted effect of over 15% in size
Method in brief: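 Luminescence from One-Glo (30 min, room temperature) measured after PGC/ERR cells had 18 h at 37 C with pinned compound (23 nL in DMSO). Cells had been seeded at 2,000 per well and pre-incubated 6 h.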

[18] = qHTS assay to identify small molecule antagonists of the estrogen related receptor (ERR) signaling pathway from Tox21 library (AID 1224848); note: nearly all actives have a fitted effect of over 50% in size
Method in brief: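 Reading was by luminescence 30 min after ONE-Glo addition. Before that, ERR cells at 2,000 per well had rested 6 h at 37 C/5% CO2 and then received pin-tooled compounds in DMSO for 18 h at 37 C.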

[19] = qHTS assay to identify small molecule agonists of the estrogen related receptor (ERR) signaling pathway from Tox21 library (AID 1224849; calls by dose curve; note: nearly all actives have a fitted effect of over 15% in size); conditions: ERR reporter cell line, ONE-Glo luciferase, 18 h; at 92.4 µM (top of the series)
Method in brief: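 Screening used an NTP-provided ERR luciferase cell line. Compounds in DMSO were added 6 h after seeding and left 18 h at 37 C before a 30 min ONE-Glo step and luminescence reading.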

SMILES	Potency [1]	Potency [2]	Potency [3]	Potency [4]	Potency [5]	Potency [6]	Potency [7]	Potency [8]	Potency [9]	outcome [10]	Potency [11]	Potency [12]	Potency [13]	Potency [14]	Potency [15]	Potency [16]	Potency [17]	Potency [18]	activity change, positive = activation [19]
CC[Si](OC(C)=O)(OC(C)=O)OC(C)=O	inactive	inactive	inactive	inactive	inactive	inactive	inactive	inactive	inactive	inactive	inactive	inactive	inactive	–	–	–	–	–	–
O=[N+]([O-])c1cc(N(CCO)CCO)ccc1NCCO	48.5 µM (active)	–	inactive	–	–	inactive	–	inactive	–	inactive	50.4 µM (active) and 50.5 µM (active)	–	inactive	inactive	–	–	–	–	–
NS(=O)(=O)c1cc2c(cc1Cl)NC=NS2(=O)=O	inactive	inactive	inactive	inactive	–	inactive	inactive	inactive	inactive	inactive	inactive	–	–	–	–	–	–	–	–
C=C1CC[C@H](O)CC1=C/C=C1\CCC[C@]2(C)[C@@H]([C@H](C)/C=C/[C@H](C)C(C)C)CC[C@@H]12	–	inactive	inactive	inactive	–	inactive	21.5 µM (active) and 34.4 µM (active)	43.3 µM (active) and 34.7 µM (active)	–	–	–	–	–	48.5 µM (active) and 43.6 µM (active)	inactive	–	–	–	–
Clc1cc(Cl)c(Cl)cc1Cl	inactive	inactive	inactive	–	–	inactive	–	inactive	inactive	inactive	inactive	inactive	inactive	inactive	–	inactive	inactive	inactive	6.69% (inactive) and 12.5% (inactive)
O=C1N=C(O)CN1/N=C/c1ccc(-c2ccc([N+](=O)[O-])cc2)o1	43.3 µM (active) and 26.6 µM (active)	–	inactive	inactive	inactive	48.6 µM (active) and inactive	inactive	inactive	inactive	–	inactive	–	inactive	–	–	–	–	–	–
CC1=CC[C@H]2C[C@@H]1C2(C)C	inactive	inactive	inactive	–	–	inactive	inactive	inactive	inactive	inactive	inactive	inactive	–	–	–	–	–	–	–
CC(C)n1c(/C=C/[C@@H](O)C[C@@H](O)CC(=O)O)c(-c2ccc(F)cc2)c2ccccc21	inactive	inactive	inactive	–	–	inactive	–	inactive	inactive	inactive	inactive	inactive	inactive	–	–	–	–	–	–
CN(C)c1cccc(O)c1	inactive	inactive	inactive	inactive	62.1 µM (active)	inactive	inactive	inactive	inactive	inactive	inactive	–	inactive	inactive	–	–	–	–	–
CCCCOCCOCCOC(=O)CCCCC(=O)OCCOCCOCCCC	inactive	inactive	inactive	inactive	inactive	inactive	–	inactive	inactive	inactive	inactive	–	inactive	inactive	–	–	–	–	–
OC[C@@H](O)[C@@H](O)[C@H](O)[C@@H](O)CO	inactive	inactive	inactive	–	–	inactive	inactive	inactive	inactive	inactive	inactive	inactive	–	inactive	–	inactive	inactive	inactive	3.67% (inactive) and 4.92% (inactive)
CC(C)NCC(O)COc1cccc2ccccc12 (stereo unspecified)	inactive	–	inactive	inactive	inactive	inactive	–	inactive	inactive	–	inactive	inactive	–	–	–	–	–	–	–
Cc1ccc(C(=O)O)o1	inactive	inactive	inactive	inactive	inactive	inactive	inactive	inactive	inactive	inactive	inactive	inactive	inactive	–	–	–	–	–	–
